The record followed here is PubChem BioAssay (NCATS).

Each structure is given as a SMILES string. Inconclusive results are not listed. Calls of active or inactive are those of the source. Calls come from the whole dose curve; as a rule, active = well fitted curve in the direction sought with a large enough effect; inconclusive = small, poorly fitted or top-dose-only effect, or another doubt; inactive = no such curve, though single readings can be large; an effect the other way counts as inactive or inconclusive.

Assay [1] concerns the target Glutaminase kidney isoform, mitochondrial (Homo sapiens) (UniProt O94925). Kind of assay: qHTS for Inhibitors of Glutaminase (GLS): LOPAC Validation (AID 624146). Note: nearly all actives have a fitted effect of over 60% in size. Note: potency is the fitted concentration of half-maximal effect. An outline of the steps:
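hKGA in 45 mM KH2PO4 pH 8.2, 0.02% Tween-20 with pin-transferred compounds; 1 mM L-glutamine (stock) plus glutamate oxidase/HRP/Amplex Red coupling added. Fluorescence read initially and after 30 min at RT.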
Background: In qHTS, concentration-response curves come from the screen itself.

The nature of assay [2]: qHTS of Trypanosoma Brucei Inhibitors: LOPAC Validation (AID 624147). Note: potency is the fitted concentration of half-maximal effect. Summed up:
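Screened from lowest to highest concentration, compounds were pinned into TbPYK/substrate mixtures, and ADP (130 uM final) was added. Plates sat at room temperature for 45 min prior to Kinase-Glo Plus detection by luminescence.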

For assay [3], the target named is Glucagon-like peptide 1 receptor (Homo sapiens) (UniProt P43220). Kind of assay: qHTS of GLP-1 Receptor Agonists: LOPAC Validation (AID 624148).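 Note: higher luminescence signal means agonism.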 An outline of the steps: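 HEK293 cells stably co-expressing a cAMP-responsive luciferase reporter and a hypersensitive GLP-1R were plated 12 h at 37 °C and exposed to compounds for 4-6 hr at 37 °C, 5% CO2. Luminescence was read 12 min after adding detection reagent.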
Chain of Glucagon-like peptide 1 receptor (Homo sapiens) (P43220 whole entry, looked up): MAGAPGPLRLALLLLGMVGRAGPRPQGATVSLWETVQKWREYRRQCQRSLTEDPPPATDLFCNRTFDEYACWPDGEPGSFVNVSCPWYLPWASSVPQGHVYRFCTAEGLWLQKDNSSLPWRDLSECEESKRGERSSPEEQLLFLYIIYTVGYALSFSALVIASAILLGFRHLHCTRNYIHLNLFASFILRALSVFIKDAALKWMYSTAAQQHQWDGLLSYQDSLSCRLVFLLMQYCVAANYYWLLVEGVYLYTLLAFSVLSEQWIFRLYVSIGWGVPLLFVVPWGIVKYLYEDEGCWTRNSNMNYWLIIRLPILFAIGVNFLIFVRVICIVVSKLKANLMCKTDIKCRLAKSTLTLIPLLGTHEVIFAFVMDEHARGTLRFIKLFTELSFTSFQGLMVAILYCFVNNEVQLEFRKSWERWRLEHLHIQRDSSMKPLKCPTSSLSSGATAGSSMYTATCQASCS

The nature of assay [4]: qHTS of Nrf2 Activators: LOPAC Validation (AID 624149). An outline of the steps: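 Luminescence read-out of ARE-luciferase activation: AREc32_Fluc cells treated with compounds for 24 hr at 37 deg C, then lysed with Steady-Glo for 30 min at room temperature before reading.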
Assay [5] can be described thus: HTS Assay for Allosteric Antagonists of the Human D2 Dopamine Receptor: Hit Validation in HTRF (AID 624455).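 Note: stable D1 dopamine receptor cell line scored for blocking the D1 response.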 Summed up:
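First, antagonism was screened by calcium flux in a force-coupled, inducible Hek293 Trex D2 line challenged with EC80 dopamine. Hits then went into an HTRF assay in cells stably expressing D1, testing inhibition of the D1 response.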

For assay [6], the target named is Tumor susceptibility gene 101 protein (Homo sapiens) (UniProt Q99816). Kind of assay: qHTS Assay for Iinhibitors of HIV-1 Budding by Blocking the Interaction of PTAP/TSG101: Hit Validation (AID 651600). Note: nearly all actives have a fitted effect of over 70% in size. Summed up:
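Fluorescence polarization binding assay: Tsg101 binding domain (10 uM final) pre-dispensed with compounds, then FITC-labeled PTAP-motif peptide (50 nM final) added; 20 min at r.t. in HEPES pH 7.5 buffer with NaCl, Tween 20, EDTA, TCEP.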

Chain of Glutaminase kidney isoform, mitochondrial (Homo sapiens) (O94925 whole entry, looked up, canonical isoform): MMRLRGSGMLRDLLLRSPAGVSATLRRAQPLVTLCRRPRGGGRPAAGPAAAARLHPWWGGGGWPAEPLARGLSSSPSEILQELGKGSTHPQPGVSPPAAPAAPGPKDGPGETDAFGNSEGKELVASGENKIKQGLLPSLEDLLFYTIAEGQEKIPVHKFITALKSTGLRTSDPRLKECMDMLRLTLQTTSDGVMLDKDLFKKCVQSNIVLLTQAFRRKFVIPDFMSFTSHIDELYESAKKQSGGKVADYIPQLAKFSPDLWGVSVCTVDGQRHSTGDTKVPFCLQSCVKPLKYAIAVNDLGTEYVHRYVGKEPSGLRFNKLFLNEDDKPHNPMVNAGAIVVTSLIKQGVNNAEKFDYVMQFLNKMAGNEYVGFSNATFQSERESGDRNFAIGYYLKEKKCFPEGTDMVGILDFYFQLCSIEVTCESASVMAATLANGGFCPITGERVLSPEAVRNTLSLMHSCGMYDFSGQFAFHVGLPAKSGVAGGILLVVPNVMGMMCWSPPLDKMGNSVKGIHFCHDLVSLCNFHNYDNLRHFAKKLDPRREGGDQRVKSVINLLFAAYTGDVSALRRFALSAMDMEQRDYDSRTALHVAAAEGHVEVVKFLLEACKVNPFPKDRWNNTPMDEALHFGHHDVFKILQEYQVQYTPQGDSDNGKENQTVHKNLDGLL
Chain of Tumor susceptibility gene 101 protein (Homo sapiens) (Q99816 whole entry, looked up, the tested form may be a part): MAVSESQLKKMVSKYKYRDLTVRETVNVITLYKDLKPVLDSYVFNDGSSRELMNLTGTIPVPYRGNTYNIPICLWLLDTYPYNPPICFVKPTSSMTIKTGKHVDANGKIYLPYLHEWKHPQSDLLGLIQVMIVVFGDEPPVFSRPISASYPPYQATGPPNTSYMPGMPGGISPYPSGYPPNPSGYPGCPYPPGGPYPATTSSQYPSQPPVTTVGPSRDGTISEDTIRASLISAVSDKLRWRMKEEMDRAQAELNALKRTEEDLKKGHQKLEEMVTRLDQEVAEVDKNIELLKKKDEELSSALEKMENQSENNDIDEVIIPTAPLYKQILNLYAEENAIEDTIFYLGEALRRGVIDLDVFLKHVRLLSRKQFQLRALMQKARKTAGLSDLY

Turning to `CCCCOc1cc(CC2CNC(=O)N2)ccc1OC` (stereo not drawn), the Potency entry in assay [1], in assay [2], in assay [3], in assay [4] and in assay [5] was “inactive” throughout.

`NC(=O)CNCCC(c1ccccc1)c1ccccc1`: the Potency entry in assay [1], in assay [2], in assay [3], in assay [4] and in assay [5] was “inactive” throughout.

Regarding `CN1CCCC1CCOC(C)(c1ccccc1)c1ccc(Cl)cc1` (stereo not drawn), the Potency result in assay [1], in assay [2], in assay [3], in assay [4] and in assay [5] was “inactive” in each case. Moreover, the compound was classed as inactive in assay [6].

For `Cc1ccccc1/C=C/C1=NCCN1`, the Potency result in assay [1], in assay [2], in assay [3] and in assay [5] was “inactive” each time.

Turning to `CN(CC[C@@H](Oc1ccc(C(F)(F)F)cc1)c1ccccc1)CC(=O)O`, the Potency entry in assay [1], in assay [2], in assay [4] and in assay [5] was “inactive” each time.

Consider `O=c1ccc2c(OCCCCc3ccccc3)c3ccoc3cc2o1`, for which the Potency result in assay [1], in assay [2], in assay [3], in assay [4] and in assay [5] was “inactive” each time.

Take `NC(Cc1cccc(-c2ccccc2CP(=O)(O)O)c1)C(=O)O` (stereo not drawn): the Potency entry in assay [1], in assay [2], in assay [3], in assay [4] and in assay [5] was “inactive” throughout.

Turning to `O[Si](CCCN1CCCCC1)(c1ccc(F)cc1)C1CCCCC1` (stereo not drawn), the Potency entry in assay [1], in assay [2], in assay [3] and in assay [5] was “inactive” throughout.

As to `O=C(O)C1=CCCN(CCON=C(c2ccccc2)c2ccccc2)C1`, the Potency entry in assay [1], in assay [2], in assay [3] and in assay [5] was “inactive” throughout.

Consider `OC[C@H]1O[C@H](n2cnc3c(N[C@H]4CCC[C@@H]4O)ncnc32)[C@H](O)[C@@H]1O`, for which the Potency entry in assay [1], in assay [2], in assay [4] and in assay [5] was “inactive” each time.

With `N=S(=O)(O)Cc1noc2ccccc12`, the Potency entry in assay [1], in assay [2], in assay [3], in assay [4] and in assay [5] was “inactive” throughout.

Turning to `O=c1onc2n1-c1cc(Br)ccc1OC2`, the Potency result in assay [1], in assay [2], in assay [3], in assay [4] and in assay [5] was “inactive” throughout.

For `S=C(S)N1CCCC1`, the Potency in assay [1] is 12.6 µM (active); in assay [2], 23.9 µM (active). For the same compound, the Potency entry in assay [3], in assay [4] and in assay [5] was “inactive” throughout.

`CN1CC(O)C(O)C(O)C1CO` (stereo not drawn): the Potency result in assay [1], in assay [2], in assay [3] and in assay [5] was “inactive” each time.

For the compound `CC(=O)N[C@@H](Cc1c[nH]c2ccccc12)C(=O)OCc1cc(C(F)(F)F)cc(C(F)(F)F)c1`, the Potency entry in assay [1], in assay [2], in assay [3] and in assay [5] was “inactive” throughout.

For `COC(=O)[C@H](NC(=O)c1cc(-c2ccccc2)nc2ccccc12)c1ccccc1`, the Potency entry in assay [1], in assay [2], in assay [4] and in assay [5] was “inactive” each time.

In the case of `CC(=O)O[C@H]1Cc2ccccc2N(C(N)=O)c2ccccc21`, the Potency entry in assay [1], in assay [2], in assay [3], in assay [4] and in assay [5] was “inactive” in each case.

Take `CCCCCCC(=O)OC1CC(C)(C)NC(C)(C)C1`: the Potency result in assay [1], in assay [2], in assay [3], in assay [4] and in assay [5] was “inactive” in each case.

Turning to `CC1CCN(CC[C@H]2CCCN2S(=O)(=O)c2cccc(O)c2)CC1`, the Potency entry in assay [1], in assay [2], in assay [3], in assay [4] and in assay [5] was “inactive” each time.

In the case of `Nc1nc2[nH]c(=O)cnc2c(=O)[nH]1`, the Potency entry in assay [1], in assay [2], in assay [3] and in assay [5] was “inactive” throughout.

Regarding `O=S(=O)(c1cccc2c(Cl)cccc12)N1CCCNCC1`, the Potency result in assay [1], in assay [2], in assay [3], in assay [4] and in assay [5] was “inactive” throughout.

Consider `NCCNS(=O)(=O)c1cccc2c(Cl)cccc12`, for which the Potency result in assay [1], in assay [2], in assay [3], in assay [4] and in assay [5] was “inactive” throughout.

On to `CCCOC(=O)c1c(-c2ccccc2)nc(CC)c(C(=O)SCC)c1CCC`, for which the Potency result in assay [1], in assay [2], in assay [3], in assay [4] and in assay [5] was “inactive” each time.

On to `O=C(O)CCC/C=C\C[C@@H]1[C@@H](/C=C/[C@H](O)C2Cc3ccccc3C2)[C@@H](F)C[C@@H]1O`, for which the Potency result in assay [1], in assay [2], in assay [4] and in assay [5] was “inactive” throughout.

As for `CSc1nc(N)c2ncn([C@@H]3O[C@H](COP(=O)(O)OP(=O)(O)O)C(O)[C@H]3O)c2n1` (stereo partly drawn), the Potency result in assay [1], in assay [2] and in assay [4] was “inactive” each time.

On to `CC(=O)SC1CC2=CC(=O)CC[C@]2(C)C2CC[C@@]3(C)C(CC[C@@]34CCC(=O)O4)C12` (stereo partly drawn), for which the Potency entry in assay [1], in assay [2], in assay [4] and in assay [5] was “inactive” throughout.
